Screening results (PubChem)
Rows were chosen to be rich in hits. Some 7.9% of all compounds tested hit in one or more screens of this group.
HCMV inh: inhibitors of human cytomegalovirus | HFF cells, HCMV-luciferase reporter, 72 h; active compounds read low | activity change, negative = inhibition, % at 57.5 µM | 410,000 tested, 4.5% active; in the data active means activity change below about -60%; inconclusive means no clear call, values can overlap the other calls; inactive means above about -39%
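Compounds were evaluated in HFFs infected with an HCMV luciferase reporter virus (MOI 1 PFU/cell). Luciferase in lysates collected 72 h post infection served as the replication measure.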
FMDV inh: foot and mouth disease virus antiviral activity; FMDV antiviral cell-based qHTS; Potency, µM (highest dose often 57.9 µM), for the others: at the highest dose activity change, negative = inhibition, most hits filed as inhibitors; AID 1159524; 410,000 tested, 1.2% active; calls by dose curve; tested in HEK293T cells; further: read-out not given here; potency means the concentration at half of the fitted maximal effect; nearly all actives have a fitted effect of over 45% in size
Marburg entry inh: blocks Marburg virus binding to or entry into cells. Marburg virus pseudotyped entry inhibition, cell reporter. Potency, µM (series often up to 37.8 µM), for the others: at the top dose activity change, negative = inhibition, usual class: inhibitors. 300,000 tested, 1.8% active. AID 540276; calls by dose curve; tested in HEK293 cells; further: potency means the concentration at half of the fitted maximal effect
LASV entry inh: blocks Lassa virus binding to or entry into cells. Lassa virus pseudotype entry inhibition, cell reporter. 300,000 tested, 1.2% active. Potency, µM (top dose mostly 37.9 µM), for inactives: top-dose activity change, negative = inhibition, hits mostly inhibitors. AID 540256; calls by dose curve; tested in HEK293 cells; further: potency means the concentration at half of the fitted maximal effect; nearly all actives have a fitted effect of over 50% in size
HCV inhibitor: HCV inhibition. Potency, µM (highest dose often 41.8 µM), for the others: top-dose activity change, negative = inhibition, hits mostly inhibitors. Huh7.5.1 HCVcc-Cre infection, luciferase reporter, 44 h. 340,000 tested, 3.4% active. AID 651820; active means well fitted inhibition curve with a large enough effect; inconclusive means small, poorly fitted or top-dose-only effect, or another doubt; inactive means no such curve, though single readings can be large or run the other way; further: potency means the concentration at half of the fitted maximal effect
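Cells seeded at 1,000/well and cultured 4 h, then compounds added followed by HCVcc-Cre virus (~0.5 moi). After 44 h further culture, luciferase substrate was added, plates held 15 min at room temperature, and luminescence read for 15 sec.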
Active calls of the source: *; ? = inconclusive; . = not tested or not shown; ! = not confirmed by another sample; [ ] = dose if it differs, or a comment. On the % scale 0 is the no-effect control and ±100 the full control effect.

SMILES	HCMV inh	FMDV inh	Marburg entry inh	LASV entry inh	HCV inhibitor
CCOC(=O)CS(=O)(=O)c1ccccc1	43.2	22.4%	20.0%	11.8%	2.5%
COc1ccccc1Oc1ccc2c(c1)C(=O)N(c1cccc3ncccc13)C2=O	-18.6	20µM*	?	-12.2%	?
CN(CC(=O)Nc1ccc(S(=O)(=O)N2CCCC2)cc1)Cc1c(F)cccc1Cl	-70.2*	?	5.01µM*	?	?
CCc1ccccc1NC(=O)c1ncoc1-c1ccco1	10.7	0.0%	.	14.4%[46.1 µM]	.
O=C(CCN1C(=O)/C(=C\c2ccccc2)SC1=S)NNC(=O)c1ccncc1	-35.0	-19.1%	.	.	18.3%
CCOC(=O)C1CCN(C(=O)c2ccc3c(c2)N=C(CC)c2cc(C)ccc2S3)CC1	-9.4	0.0%	4.3%[46.1 µM]	-2.8%[46.1 µM]	.
CCOc1ccc(N2C(=O)N(Cc3ccc(C)cc3C)c3ccccc3S2(=O)=O)cc1	-9.4	-13.1%	.	0.2%[46.1 µM]	.
CCOC(=O)C1CCN(C(=O)c2cccc(N3C(=O)NC4CC3(C)Oc3ccc(C)cc34)c2)CC1 (stereo not given)	-24.3	7.8%	0.8%[46.1 µM]	-16.6%[46.1 µM]	-11.2%
COc1ccccc1OCC(=O)Nc1cc(Cl)ccc1N1CCCCC1	?	?	?	-8.0%	10µM*
Brc1ccc2ncnc(NCc3ccco3)c2c1	-87.1*	14.1µM*	?	?	25.1µM*
CC(=O)Nc1ccc(NC(=O)CN(c2ccc([N+](=O)[O-])cc2)S(=O)(=O)c2ccccc2)cc1	?	-1.8%	.	.	-20.0%
CCOc1ccc2ncc3c(-c4ccc(C)cc4)nn(-c4cccc(F)c4)c3c2c1	1.2	-10.6%	3.8%[46.1 µM]	17.5%[46.1 µM]	.
CCc1nccn1CCC(=O)N1CCCC(N2CCN(c3ccccc3C)CC2)C1 (stereo not given)	-87.4*	-10.1%	-23.8%	0.8%	?
Cc1ccc(-c2cc(C(=O)OCC(=O)N(C)C3CCS(=O)(=O)C3)c3ccccc3n2)c(C)c1 (stereo not given)	23.8	-23.3%	6.7%	2.8%	20.9%
COc1cc(NC(=O)c2csc(N)n2)cc(C(=O)Nc2cccc(C(F)(F)F)c2)c1	-66.8*!	25.1µM*	.	.	?
Cc1ccccc1/C=N/Nc1ccnc2cc(Cl)ccc12	-69.4*	?	?	?	?
O=C(Nc1ccc(N2CCN(Cc3ccccc3)CC2)cc1)c1cccnc1	-61.1*	-25.1%	-13.2%	-21.3%	-31.5%
Cc1ccsc1-c1nc(CN(C)C(C2CC2)C2CC2)c(C)o1	3.4	-15.1%	8.91µM*	-8.0%[46.1 µM]	-14.9%
COc1ccc(C(=O)Nn2c(SCC(=O)NCc3ccccc3)nc3ccccc3c2=O)cc1	?	?	?	?	-3.0%
CC(O)CSc1nc2c(c(=O)[nH]c(=O)n2C)n1CC(O)COc1ccccc1 (stereo not given)	-93.6*	-12.5%	.	.	14.0%
COc1ccc(CCCC(=O)N/N=C/c2cccc(OC)c2O)cc1C	-99.1*	-20.1%	?	?	?
CCOc1cc(CNCCCN2CCOCC2)ccc1OCC(=O)Nc1cccc2ccccc12	?	4.9%	?	14.6µM*	14.1µM*
CC(/C=N/NC(=O)c1cc(C(C)(C)C)[nH]n1)=C\c1ccccc1	2.1	-22.3%	?	?	14.1µM*
COc1ccc2cc3cc(C(=O)NCCC(C)C)oc3nc2c1	-38.0	6.9%	9.8%	3.55µM*	?
Cc1cc(C(=O)N/N=C/c2ccccc2)c(C)o1	42.7	14.0%	?	-6.2%[46.1 µM]	-2.7%
SMILES	HCMV inh	FMDV inh	Marburg entry inh	LASV entry inh	HCV inhibitor
COc1cc2c3nnc(-c4ccc(F)cc4)c-3cn(Cc3ccccc3F)c2cc1OC	-89.4*	?	?	?	?
CCOC(=O)c1[nH]c(C)c(C(=O)NCCc2ccccc2)c1C	75.5	42.2%	-17.8%[46.1 µM]	-18.1%[46.1 µM]	.
CN(/N=C/c1ccc(O)cc1O)c1ncc(C(F)(F)F)cc1Cl	-74.4*	-23.1%	.	.	-27.8%
N#Cc1ccc(-c2cccnc2)nc1SCc1ccc(Cl)c(Cl)c1	-35.5	-26.4%	-0.8%	-0.5%	11.2µM*
CCS(=O)(=O)N1Cc2ccccc2CC1C(=O)Nc1nnc(SCc2ccc(C#N)cc2)s1 (stereo not given)	-66.3*	-28.2%	-15.0%	0.4%	-12.0%
CCN1CCN(C(c2ccccn2)c2c(NC(=O)c3ccccc3)sc(C)c2C)CC1 (stereo not given)	-31.6	?	10µM*	?	?
Cc1ccc(NC(=O)c2ccccc2[N+](=O)[O-])cc1[N+](=O)[O-]	28.1	.	.	.	.
O=C(Nc1cccc(S(=O)(=O)N2CCCCC2)c1)c1ccc(OCC2CCCO2)cc1 (stereo not given)	-66.2*	?	?	?	?
COc1ccc(OC)c([C@H]2/C(=C(\O)c3ccc(C)cc3)C(=O)C(=O)N2Cc2ccco2)c1	.	.	-23.6%[46.1 µM]	.	.
O=C(C1CCCN(S(=O)(=O)c2cccc3nsnc23)C1)N1CCc2ccccc2C1 (stereo not given)	-12.1	25.1µM*	-48.5%	?	?
CCOC(=O)C(NC(=O)c1cccc(Cl)c1)(Nc1sc2c(c1C(N)=O)CCC2)C(F)(F)F (stereo not given)	-27.1	?	-29.3%	?	12.6µM*
CCOc1ccc(CCNC(=O)C2Cc3ccccc3N2C(=O)CC)cc1OCC (stereo not given)	2.2	-10.1%	.	-23.2%[46.1 µM]	.
COc1ccc(OC)c(-c2cc(C(=O)Nc3cnn(Cc4ccc(Cl)cc4Cl)c3)no2)c1	-18.9	-19.2%	-17.4%[46.1 µM]	-8.8%[46.1 µM]	.
Cc1nn(CC(=O)N2CCC(C)CC2)c(=O)c2cc3sccc3n12	-35.7	-15.8%	8.6%[46.1 µM]	.	.
Cc1c2ccccc2nc2c(F)c(NCCO)c(F)c(F)c12	64.0	44.2%	15.5%	?	?
Cc1cccc(-n2c(N)cc(=O)nc2SCC(=O)Nc2ccc(F)cc2)c1C	1.6	-21.3%	-3.5%[46.1 µM]	1.4%[46.1 µM]	.
CCOC(=O)c1ccc(NC(=O)CC[C@@H](CC)C(=O)O)cc1	.	.	3.2%	.	.
CSc1ccc(CCNC(=O)c2ccc(-c3nc(COc4ccccc4)c(C)o3)cc2)cc1	13.9	-13.5%	.	1.5%[46.1 µM]	.
CC1CCCC(C)N1/N=C/c1ccc(Cl)cc1 (stereo not given)	21.3	12.3%	-1.5%	10.5%	11.2µM*
CC(=O)N1c2ccc(S(=O)(=O)NCC3CCC(C(=O)Nc4cccc(C)n4)CC3)cc2CC1C (stereo not given)	-71.2*	22.4µM*	?	?	?
O=C(O)C(Cc1ccnc2ccccc12)=NO	17.5	-17.2%	29.0%	9.5%[46.1 µM]	15.6%
CC(C)COc1ccc(C(=O)N[C@@H](CC(C)C)C(=O)O)cc1	.	.	26.8%	.	.
Cc1cccc(-n2nc(C)cc2N)c1	27.0	12.9%	3.9%	-0.9%	5.6%
O=C(Nc1nc2ccccc2s1)c1cc(-c2ccccc2)nn1-c1ccccc1	-74.8*	-23.7%	?	?	?
O=C(Nc1nc2c(s1)CCCC2)c1ccc(S(=O)(=O)N2CCCc3ccccc32)cc1	-85.3*	?	23.1µM*	?	?
Cc1cc(C)c(S(=O)(=O)n2cnc(C)c2)c(C)c1	-8.4	-18.9%	.	-19.2%[46.1 µM]	.
CC(C)(C)c1ccc(-c2noc(CCC(=O)NCC3CCCO3)n2)cc1 (stereo not given)	-72.3*	-20.6%	?	?	?
N#Cc1cc2c(nc1SCC(=O)Nc1ccc(Cl)cc1)C1CCN2CC1	-90.8*	-15.9%	0.0%	-8.4%	2.82µM*
